From PubChem BioAssay (EPA / NIEHS)
Calls of active or inactive are those of the source. Rule for the calls: active = hit-call score of the fitted dose curve at least 0.9, where 1 is the maximum; inactive = score below 0.9.

Assay: CEETOX_H295R_11DCORT: CeeTox H295R High-throughput Steroidogenesis Assay for 11-Deoxycortisol (11DCORT) (AID 2283432);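 for AC50: 11-deoxycortisol secreted into the medium measured by LC-MS/MS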
Details: actives raise or lower the signal
Experimental: CEETOX_H295R is a cell-based, multiplexed-readout assay that uses H295R, a human adrenal gland cell line, with measurements taken at 48 hours after chemical dosing in a 96-well plate.CEETOX_H295R_11DCORT is one of 23 assay component(s) measured or calculated from the CEETOX_H295R assay. It is designed to make measurements of hormone induction, a form of inducible reporter, as detected with absorbance signals by HPLC-MS-MS technology.Data from the assay component CEETOX_H295R_11DCORT was analyzed into 1 assay endpoint. This assay endpoint, CEETOX_H295R_11DCORT, was analyzed with bidirectional fitting relative to DMSO as the negative control and baseline of activity. Using a type of inducible reporter, gain or loss-of-signal activity using HPLC-MS-MS was used to understand synthesis of 11-Deoxycortisol in H295R cell line at 48hr of chemical exposure. To generalize the intended target to other relatable targets, this assay endpoint is annotated to the steroid hormone intended target family, where the subfamily is glucocorticoids.
Cell culture and media preparation procedures were conducted in accordance with OECD Test No. 456 guidelines, with minor modifications. H295R cells (ATCC CRL-2128) were expanded for 5 passages and frozen in batches in liquid nitrogen. Prior to the steroidogenesis assay, H295R cells were thawed and passed at least 4 times. The maximum passage was 10. Cells were maintained in a 1:1 mixture of DMEM/F12 supplemented with 5ml/L ITS+ Premix (BD Bioscience) and 12.5 ml/L Nu-Serum (BD Bioscience). After seeding cells into 96-well plates at 50-60% confluency, cells were allowed to adhere overnight. Prior to chemical testing, culture medium was replaced with 175 uL medium containing 10 uM forskolin to stimulate steroidogenesis for 48 hours. Following prestimulation, forskolin medium was replaced with medium containing test chemical solubilized in DMSO (ensuring a final concentration of 0.1% DMSO). Test chemicals were incubated for 48 hours, then the medium was removed and split into 2 vials containing approximately 75uL each, and stored at -80 C prior to hormone analysis. For steroid quantification, media samples were shipped to OpAns, LLC (Durham, NC) on dry ice, and samples were thawed to room temperature prior to liquid-liquid extraction. Steroid hormones were extracted from media samples using methyl tertbutyl ether (MTBE). An extra derivatization with dansyl chloride was included for estrogen (estrone and estradiol) detection only. Steroid hormones were separated by HPLC, eluted using a reverse phase C18 gradient with electrospray positive ionization, followed by quantification by tandem mass spectrometry (MS/MS). Data were acquired on a MassHunter Workstation Acquisition version B03.01 (Agilent Technologies, Inc.) and processed using MassHunter Quantitative Analysis for QQQ. Accuracy was determined for each hormone analyte from 3 standards to determine upper and lower limits of quantification (ULOQ and LLOQ, respectively) using a 7-point standard curve. Precision and accuracy of the extraction and quantification methods were calculated as the percent relative standard deviation (%RSD) of the spiked standards and percent spiked standard recovered, respectively. The goal was to achieve 100% accuracy (i.e., recover all spiked-in standard at quantification with minimal loss during run time) and good precision (i.e., have %RSD <15% to ensure reproducibility). Test medium was removed following chemical exposure, and cell viability was evaluated in the same wells by MTT. MTT procedures were as follows: after removal of test medium, 500 uL of 0.5 mg/ml of 3-[4,5-dimethylthiazol-2-y]2,5-diphenyltetrazoliumbromide solution was added to the cells. Following a 4-hour incubation at 37 C and 5% CO2 to allow formazan-crystal formation, the MTT solution was removed and blue formazan salt crystals were solubilized using 500uL anhydrous isopropanol with shaking for 20 minutes. […]

SMILES | AC50 | outcome
CCOP(=S)(OCC)Oc1nc(Cl)c(Cl)cc1Cl | 94.9 µM (active) | 
O=C(Nc1ccc2[nH]ccc2c1)c1cc2cc(F)ccc2n1Cc1cccc(F)c1 | 3.48 µM (active) | 
CCOP(=S)(OCC)SCSP(=S)(OCC)OCC | 18.6 µM (active) | 
C[C@]12CC[C@H](O)CC1=CC[C@@H]1[C@@H]2CC[C@]2(C)C(=O)CC[C@@H]12 | 41.1 µM (active) | 
CCCCCCCCC(=O)NCc1ccc(O)c(OC)c1 |  | inactive
Fc1ccc(C2(Cn3cncn3)OC2c2ccccc2Cl)cc1 (centres undefined) | 7.55 µM (active) | 
C1CCC(NC2CCCCC2)CC1 |  | inactive
Nc1ccc(-c2ccc(N)c(Cl)c2)cc1Cl |  | inactive
CN(CCCC(=O)c1cccnc1)N=O |  | inactive
CC12CC1(C)C(=O)N(c1cc(Cl)cc(Cl)c1)C2=O (centres undefined) |  | inactive
C=CC(=O)N(C)C |  | inactive
O=C(Cc1ccccc1)c1ccccc1 |  | inactive
CCOP(=S)(OCC)SCCS(=O)(=O)CC |  | inactive
Oc1ccc(-c2ccccc2)cc1 | 87.6 µM (active) | 
